Laboratory results from PubChem BioAssay (NCI).
This is part of a sample that, as a whole, favours compounds with a hit. Of some 83,000 tested, about 20% had one in any assay.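 Each cell line was grown in a 96-well plate and treated with one concentration of compound for 48 hours. Values below 10 were considered active.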 Unmarked numbers belong to inactive results. Active and inactive are the calls of the source.

Experiments:
Assay in all cases: NCI-60 one-dose screen, 48 h (100 = growth as untreated, 0 = no growth, -100 = all killed)
Details in all cases: 10 µM unless noted
DU-145 prostate = test system: DU-145 prostate
K-562 leukemia = test system: K-562 leukemia
MALME-3M melanoma = test system: MALME-3M melanoma
MDA-MB-231 breast = test system: MDA-MB-231 breast
RXF 393 renal = test system: RXF 393 renal
SF-268 CNS = test system: SF-268 CNS
SF-295 CNS = test system: SF-295 CNS
UACC-257 melanoma = test system: UACC-257 melanoma
M14 melanoma = test system: M14 melanoma
SF-539 CNS = test system: SF-539 CNS

| Compound | growth (DU-145 prostate) | growth (K-562 leukemia) | growth (MALME-3M melanoma) | growth (MDA-MB-231 breast) | growth (RXF 393 renal) | growth (SF-268 CNS) | growth (SF-295 CNS) | growth (UACC-257 melanoma) | growth (M14 melanoma) | growth (SF-539 CNS) |
| --- | --- | --- | --- | --- | --- | --- | --- | --- | --- | --- |
| O=C1c2cccc3c([N+](=O)[O-])ccc(c23)C(=O)N1CCCCl | -82.1% [100 µM] (active) | -25.8% [100 µM] (active) | -73.9% [100 µM] (active) | -93.1% [100 µM] (active) | -83.3% [100 µM] (active) | -78.9% [100 µM] (active) | -92% [100 µM] (active) | -97% [100 µM] (active) | -85.6% [100 µM] (active) |  |
| FC(F)(F)c1ccc(-c2cnc(-c3nn[nH]n3)nc2NC2CCCCCC2)cc1 | 64% [50 µM] | 20% [50 µM] | 69.5% [50 µM] | 64.1% [50 µM] | 88.7% [50 µM] | 47.8% [50 µM] |  | 81.6% [50 µM] | 53.2% [50 µM] | 64% [50 µM] |
| O=c1c2ccccc2c2nccn2c2cc(Cl)ccc12 | 98.1% | 57.7% | 159% | 126% |  | 91.9% | 85.5% | 66.5% | 110% | 94.2% |
| COC(=O)[C@H](Cc1cnc[nH]1)NC(=O)[C@@H](NC(=O)Nc1cc(C(F)(F)F)cc(C(F)(F)F)c1)C(C)C | -100% [100 µM] (active) | -46% [100 µM] (active) | -94.4% [100 µM] (active) | -95.9% [100 µM] (active) | -89.3% [100 µM] (active) | -92.7% [100 µM] (active) |  | -87.6% [100 µM] (active) | -89% [100 µM] (active) | -95.7% [100 µM] (active) |
| NS(=O)(=O)c1ccc(-n2nc(-c3ccc(Br)cc3)ccc2=O)cc1 | 12.4% [100 µM] | 40.1% [100 µM] | 55.1% [100 µM] | 34.2% [100 µM] | 40.9% [100 µM] | 66.8% [100 µM] |  | 106% [100 µM] | 62.4% [100 µM] | 67% [100 µM] |
| CSc1nc(-c2ccc(O)cc2O)c2c(=O)[nH]c(Nc3ccc(S(=O)(=O)Nc4nc(C)cc(C)n4)cc3)nc2n1 | 95.1% | 99.4% | 79.8% | 100% | 115% | 101% |  | 124% |  | 108% |
| COC(=O)c1c(NC(=O)CSc2nnnn2-c2ccc(OC)cc2)sc(C)c1C | 108% | 81.5% | 104% | 76.5% |  | 93.5% | 156% | 16.8% | 95.8% | 98.3% |
| Cc1ccc(S(=O)(=O)N2CCN(C(=O)CSc3nc4ccc(C)cc4[nH]3)CC2)cc1 | 109% | 74.8% | 126% | 92.3% |  | 101% | 159% | 63.4% | 101% | 110% |
| NC(=O)c1cc(Cl)ccc1NC(=O)c1ccccc1-c1ccccc1 | -8.79% (active) | 11.5% | 30.4% | 29.4% |  | 54.1% | 8.66% (active) | 68.6% | -24% (active) | -12.5% (active) |
| Clc1ccc2nc(CI)c(CI)nc2c1 | 86.1% | -20.1% (active) | 74.6% | 74.4% |  | 73.7% | 88.8% | 86.2% | 48.9% | 100% |
| NS(=O)(=O)c1ccc(N2CC(c3nc4ccccc4[nH]3)CC2=O)cc1 (configuration not stated) | 109% | 97.2% | 92.9% | 85.4% |  | 96.1% | 99.9% | 109% | 96.9% | 96.6% |
| O=C1Nc2ccc(Cl)cc2[C@@](C#CC2CC2)(C(F)(F)F)O1 | 104% | 67.3% | 93.4% | 86.5% |  | 117% | 82% | 79.9% | 86.2% | 104% |
| COc1ccc(NC(=O)[C@@H]2C[C@H]2c2ccccc2)c(C(N)=O)c1 | 105% | 71.8% | 91% | 87.9% |  | 97.9% | 100% | 92.9% | 91.4% | 99.7% |
| COc1cccc(N2CCN(CC(=O)N3CCN(c4nnc(-c5ccc(Cl)cc5)c(-c5ccc(Cl)cc5)n4)CC3)CC2)c1 | 89% | 32.6% | 92.2% | 83.1% |  | 84.1% | 66.7% |  | 70.5% | 57.8% |
| COc1ccc(NC(=O)c2ccc(-c3ccccc3)cc2)c(C(N)=O)c1 | 102% | 92.5% | 91.6% | 91.3% |  | 113% | 99.3% | 102% | 110% | 97.4% |
| Clc1ccc(C2c3ccccc3-c3nccn32)c(Cl)c1 (configuration not stated) | 92.4% | 35.5% | 83.8% | 84.1% |  | 99.3% | 41.7% | 80.5% | 65% | 88.5% |
| O=C(/C=C(\Nc1ccccc1)c1ccccc1)c1cn(-c2ccc([N+](=O)[O-])cc2)nn1 | 125% | 73.8% | 103% | 103% |  | 98.3% | 73.3% | 42.4% | 97.6% | 94.9% |
| NS(=O)(=O)N(c1cc(C(F)(F)F)cc(C(F)(F)F)c1)C1CCN(Cc2ccc(C(F)(F)F)cc2)CC1 | 8.8% (active) | 21% | 71.2% | 19.1% |  | 38.5% | 49.8% |  | -0.587% (active) | 0.806% (active) |
| COc1ccc([N+](=O)[O-])c(S(=O)(=O)c2ccc(Cl)cc2)n1 | 93.2% | 7.72% (active) | 11.8% | 68.1% |  | 92.4% | 95.3% | 94.9% | 60.5% | 82.8% |
| C1=C(Cc2ccccc2)n2cnc3ncnc(c32)S1 | 27.3% | 14.4% | 68% | 35.1% |  | 71.9% | 30% | 74.9% | 13.2% | 43.2% |
| O=C(O)CCNS(=O)(=O)c1ccc(-c2ccccc2)cc1 | 127% | 114% | 112% | 123% |  | 115% | 131% | 87.5% | 104% | 108% |
| CCc1ccc(-c2nc(SCC(=O)NC3CCCCC3)n[nH]2)cc1 | 102% | 33.3% | 88.2% | 63.3% |  | 82.6% | 15.8% | -1.69% (active) | 77.7% | 92.9% |
| COc1ccc2c(=O)c(OC)c(-c3cc(OC)c(OC)c(OC)c3)oc2c1 | 109% | 87.1% | 113% | 84.1% |  | 100% | 113% |  | 109% | 91.5% |
| C[C@H]1C(=O)N2c3ccccc3[C@@]3(O)C[C@@H](n4cnc5ccccc5c4=O)C(=O)N1[C@@H]23 | 123% | 99.2% | 107% | 110% |  | 112% | 130% | 66.8% | 108% | 101% |
| CN(C)CCCNc1nn2c(=O)c3ccccc3nc2c2ccccc12 | 81.4% | 41% | 66.4% | 77.1% |  | 61% | 47.9% |  | 89.2% | 41.2% |
| Cc1cn(C(C=O)OC(C=O)CO)c(=O)[nH]c1=O (configuration not stated) | 108% | 104% | 98.8% | 108% |  | 113% | 102% | 88% | 108% | 104% |
| FC(F)(F)c1cc(-c2nnc3n2N=C(N2CCCC2)CS3)cc(C(F)(F)F)c1 | 86.8% | 70.7% | 83.4% | 59.6% |  | 74.9% | 45.9% | 93.2% | 100% | 30% |
| COc1ccc(-c2nnc3c4[nH]cnc4ncn23)c(OC)c1 | 26.5% | 11.5% | 37.4% | 29% |  | 33% | 20.1% | 40.6% | 10.5% | 14.6% |
